Compound activity (PubChem BioAssay)
Shown are actives, neighbours in structure and some others; about 2.7% of the full set was active somewhere.
BRCA1 expr act: BRCA1 expression activation | MCF7-BRCA1-FFLuc reporter, luminescence, 48 h; response scale: scaled: vehicle 0%, 10 µM genistein 100% | Potency, µM (top dose mostly 46.1 µM), without a hit: at the top dose activation, actives largely listed as activators | 380,000 tested, 1.1% active; also: nearly all actives have a fitted effect of over 80% in size
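Quantitative HTS in MCF7 cells stably reporting BRCA1 expression via firefly luciferase. Compound treatment lasts 48 h at 37 °C in phenol-red free MEM. Activation is expressed relative to genistein at 10 microM and DMSO.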
GLP1R cytotox: cytotoxic in the GLP-1 receptor inverse agonist counter-screen; HEK293 cAMP-luciferase reporter cells, luminescence, 24 h; Potency, µM (highest dose often 38.3 µM), inactives show at the highest dose activity change, negative = inhibition, most hits filed as inhibitors; 410,000 tested, 0.13% active;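 also: loss of luciferase light is scored as toxicity; % is scaled to controls: 0 for no effect and ±100 for the full control effect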
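Compound-treated cells are incubated 24 hr at 37 deg C under 5% CO2 after a 12 hour attachment period, then luciferase detection reagent is added and luminescence is measured following 12 min at room temperature; lowered signal indicates toxicity.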
GLP-1R inv ag: GLP-1 receptor (human) inverse agonism | 410,000 tested, 1.6% active | Potency, µM (highest dose often 38.3 µM), without a hit: at the highest dose activity change, negative = inhibition, hits mostly inhibitors | P43220 | HEK293 GLP-1R CRE-luciferase, luminescence, 24 h; GLP-1R form is constitutively active; also: % is scaled to controls: 0 for no effect and ±100 for the full control effect; nearly all actives have a fitted effect of over 55% in size
Target sequence (P43220 whole entry, looked up): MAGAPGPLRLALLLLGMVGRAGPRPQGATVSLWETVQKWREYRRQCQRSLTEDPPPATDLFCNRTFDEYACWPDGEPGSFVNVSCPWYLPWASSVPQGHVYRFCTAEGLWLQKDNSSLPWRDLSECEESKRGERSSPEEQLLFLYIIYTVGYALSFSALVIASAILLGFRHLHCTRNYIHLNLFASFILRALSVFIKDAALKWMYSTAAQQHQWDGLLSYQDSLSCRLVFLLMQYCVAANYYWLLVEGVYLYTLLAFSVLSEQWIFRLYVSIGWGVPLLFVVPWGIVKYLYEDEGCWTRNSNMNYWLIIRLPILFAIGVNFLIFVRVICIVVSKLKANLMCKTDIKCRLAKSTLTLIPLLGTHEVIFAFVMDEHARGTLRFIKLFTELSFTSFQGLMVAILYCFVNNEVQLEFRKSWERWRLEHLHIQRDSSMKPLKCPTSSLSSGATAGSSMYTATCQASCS
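HEK293 cells stably co-expressing constitutively active GLP-1R and a cAMP-responsive luciferase reporter were seeded in DMEM with 10% Nu serum, given compounds after 12 h, and incubated 24 h at 37 deg C. Luminescence was then read.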
GLP1R ag: activates the human GLP-1 receptor; 380,000 tested, 0.007% active; HEK293 GLP-1R CRE-luciferase, luminescence, 4-6 h; cells express a hypersensitive GLP-1R form; Potency, µM (titrated, usually from 45.6 µM), inactives show at the highest dose activation, most hits filed as activators; P43220; also: % of control where 0% means no effect
Integrin act MD: activates integrin-mediated alleviation for muscular dystrophy; alpha7betagal myoblasts, beta-gal FDG fluorescence, 48 h; Potency, µM (series often up to 38.3 µM), inactives show top-dose activation, usual class: activators; 350,000 tested, 0.064% active; AID 624291;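 also: 100% = response of the positive control SU9516; nearly all actives have a fitted effect of over 60% in size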
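Alpha7betagal+/- myoblasts (passage 13) were plated 16-24 hr, then exposed to compounds (1:260 dilution of DMSO stock) for 48 hours at 37C. After MPER lysis, β-galactosidase reporter activity was read as FDG fluorescence (ex 480/em 540) after 30 minutes.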
* = called active by the depositor; u = inconclusive; x = no result shown. Calls follow the shape of the dose curve; as a rule, active = well fitted curve in the direction sought with a large enough effect; inconclusive = small, poorly fitted or top-dose-only effect, or another doubt; inactive = no such curve, though single readings can be large; an effect the other way counts as inactive or inconclusive. Potency is read from the fitted curve at half-maximal effect.

SMILES | BRCA1 expr act | GLP1R cytotox | GLP-1R inv ag | GLP1R ag | Integrin act MD
O=C(CSc1nnc(-c2cccc(F)c2)c(-c2cccc(F)c2)n1)NC1CCCCC1 | x | 4% | 41% | x | x
COc1ccc(Cc2nc3ccccc3n2Cc2ccccc2F)cc1 | x | 3% | u | x | x
CCCCCC1Nc2cc(C(F)(F)F)c(S(N)(=O)=O)cc2S(=O)(=O)N1 (stereo not given) | x | x | x | 3% | x
Cc1cc(C)nc(OC(C(=O)O)C(OCCc2ccccc2)(c2ccc(F)cc2)c2ccc(F)cc2)n1 (stereo not given) | -36% | -32% | 10µM* | -6% | 31%
C=CCN1C(=O)C(CC(=O)Nc2ccc(OCCC)cc2)N(CCCN2CCN(Cc3ccccc3)CC2)C1=S (stereo not given) | -93% | u | 2.5µM* | 0% | -69%
Nc1c(Cl)cc(C=O)cc1Cl | 11% | x | x | x | x
CCc1sc(Nc2cccc(Cl)c2C)nc1-c1cc2cccc(OC)c2oc1=O | x | 4% | 0% | x | x
O=C(c1ccc2c3c(cccc13)CC2)C1CCCN(Cc2cccnc2)C1 (stereo not given) | 0% | 7% | u | 21% | -8%
COc1cccc2cc(-c3nc(Nc4cccc(C)c4C)sc3C)c(=O)oc12 | x | 1% | 10µM* | x | x
O=C(NC1CC(=O)N(c2ccccc2)C1)c1ccc(S(=O)(=O)N2CCCC2)cc1 (stereo not given) | x | -9% | 9% | x | x
CC1(C)CC2CC(C)(CN2C(=O)Cc2ccccc2)C1 (stereo not given) | 0% | -27% | u | -5% | 0%
CCN(CC)C(=O)N1c2ccccc2C=Cc2ccccc21 | 52% | -6% | 5.6µM* | 1% | 2%
NS(=O)(=O)c1ccc(CNc2ccc3ccccc3n2)cc1 | 8.9µM* | 14% | 3% | 0% | -1%
COc1ccc(S(=O)(=O)N(CCc2ccccc2)CC(=O)Nc2cc(C)ccc2C)cc1 | x | -15% | u | x | x
Brc1cccc(-c2nn(-c3ccccc3)c3c2cnc2cc4c(cc23)OCO4)c1 | 11% | -4% | -9% | 0% | x
Clc1ccc(-c2nnc(-c3ccco3)o2)cc1 | 5.6µM* | 6% | 5% | -5% | 33%
CCOC(=O)c1cc(-c2ccc(OC)cc2)n(CCC(=O)Nc2nc3ccc(OCC)cc3s2)c1C | x | -14% | 16% | x | x
C[C@@H]1CC=C[C@H]2[C@H]1C(=O)N(Cc1ccccc1)[C@H]2c1ccc(-c2ccc(N(C)C)cc2)cc1F | -31% | 3% | 7.9µM* | 0% | 18%
CC(=O)c1cccc(NC(=O)COC(=O)c2ccccc2OCc2cccc(Br)c2)c1 | 13% | x | x | x | x
COc1ccc(NC(=O)/C(Cl)=C(/Cl)S(=O)Cc2ccccc2Cl)cn1 (stereo not given) | -93% | 4µM* | u | -8% | -70%
CN(C)c1ccc(/C=C/c2ccnc3ccccc23)c(N)c1 | -69% | x | x | x | x
Cc1ccc(NC(=O)CC2Nc3ccccc3NC2=O)cc1C (stereo not given) | -13% | 0% | 13% | 6% | x
CC(C)(CO)NCc1ccccc1OCC(=O)Nc1ccccc1 | 9% | -3% | -6% | -1% | -4%
Cc1ccc(C)c(NC(=O)c2cc(S(=O)(=O)N3CCCCCC3)ccc2F)c1 | x | -7% | 4% | x | x
O=C(NC1=NCCS1)c1ccc(Cl)cc1 | 7.9µM* | -1% | 14% | -4% | -2%
Cn1c(=N)n(CC(=O)c2ccccc2)c2ccccc21 | -52% | -18% | 11µM* | -1% | 0%
C=C[C@@H]1c2cc(C)ccc2N(S(=O)(=O)c2ccc(C)cc2)[C@H](c2ccccc2)C1(C#N)C#N | 0% | 19% | 1% | -7% | 11%
COc1cc(Cl)c(C)cc1NC(=O)CSc1cc(-c2ccccc2)nc(C)n1 | x | 3% | 11% | x | x
